# Assay outcomes as filed in PubChem BioAssay.
# Most compounds without a hit are left out; they make up all but 7.9% or so of the library.
# LASV entry inh – qHTS for Inhibitors of binding or entry into cells for Lassa Virus; Lassa virus pseudotype entry inhibition, cell reporter; Potency, µM (top dose mostly 37.9 µM), for the others: top-dose activity change, negative = inhibition, most hits filed as inhibitors; actives 1.2% (n = 300,000); AID 540256, 2011; calls by dose curve; tested in HEK293 cells; further: potency means the concentration at half of the fitted maximal effect; nearly all actives have a fitted effect of over 50% in size
# FMDV inh – High Throughput Screening for Foot and Mouth Disease Virus Antivirals; actives 1.2% (n = 410,000); Potency, µM (highest dose often 57.9 µM), inactives show top-dose activity change, negative = inhibition, usual class: inhibitors; FMDV antiviral cell-based qHTS; AID 1159524, 2015; calls by dose curve; tested in HEK293T cells; further: read-out not given here; potency means the concentration at half of the fitted maximal effect; nearly all actives have a fitted effect of over 45% in size
# Marburg entry inh – qHTS for inhibitors of binding or entry into cells for Marburg Virus. Marburg virus pseudotyped entry inhibition, cell reporter. actives 1.8% (n = 300,000). Potency, µM (titrated, usually from 37.8 µM), inactives show at the top dose activity change, negative = inhibition, usual class: inhibitors; calls by dose curve; tested in HEK293 cells; further: potency means the concentration at half of the fitted maximal effect
# HCMV antiviral – qHTS Assay for inhibitors of the human cytomegalovirus (HCMV) | activity change, negative = inhibition, % at 57.5 µM | actives 4.5% (n = 410,000) | HFF cells, HCMV-luciferase reporter, 72 h; stronger effect = lower value | AID 1259415, 2018; in the data active means activity change below about -60%; inconclusive means no clear call, values can overlap the other calls; inactive means above about -39%
#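 After 16 h attachment at 37C, HFF cells received test compound and HCMV-luciferase (1 PFU/cell); reporter luminescence read 72 h later, data normalized against buffer-only and known inhibitor Salinomycin.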
# HCV inhibitor – qHTS Assay for Inhibitors of Hepatitis C Virus (HCV); Huh7.5.1 HCVcc-Cre infection, luciferase reporter, 44 h; Potency, µM (doses to about 41.8 µM), for inactives: at the top dose activity change, negative = inhibition, hits mostly inhibitors; actives 3.4% (n = 340,000); AID 651820, 2012; active means well fitted inhibition curve with a large enough effect; inconclusive means small, poorly fitted or top-dose-only effect, or another doubt; inactive means no such curve, though single readings can be large or run the other way; further: potency means the concentration at half of the fitted maximal effect
#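 Whole-lifecycle infectious HCVcc-Cre system; cells 1,000/well, compound then virus (~0.5 moi) added 4 h after plating, 44 h culture. Luciferase read 15 sec following 15 min substrate incubation, room temp.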
# Numbers without * were called inactive; ? = inconclusive; · = not tested or not shown; [ ] = dose if it differs, or a comment. On the % scale 0 is the no-effect control and ±100 the full control effect.
SMILES,LASV entry inh,FMDV inh,Marburg entry inh,HCMV antiviral,HCV inhibitor
O=c1[nH]c(C2CCN(S(=O)(=O)/C=C/c3ccccc3)CC2)nc2c1nnn2Cc1ccc(F)cc1,?,1%,7.9µM*,40,-17%
CCOC(=O)NC(=O)C(/C=N/c1sccc1C(=O)OC)=C(\C)O,?,?,?,-5,0.56µM*
Cc1ccc(NC(=O)C[n+]2cc(-c3ccc(C)cc3)n3c2CCC3)cc1,-4%,3%,-3%[46.1 µM],-8,?
Cc1ccccc1-n1nc(CSc2nc3ccccc3[nH]2)c(-c2ccccc2)c1N,?,?,?,-87*,?
COc1cccc(N2CCN(c3ncnc4c3nc3n4CCCCC3)CC2)c1,?,11µM*,·,-99*,·
CCCCNC(=O)C1(C)CCCCN1C(=O)C1(c2ccc(Cl)cc2)CCCC1 (stereo not drawn),·,·,·,-34,·
O=C(O)c1ccccc1NC(=O)c1ccccc1Nc1ccccc1,·,-24%,·,-70*,4%
C[C@H](CO)N1C[C@H](C)[C@@H](CN(C)C(=O)NC2CCCCC2)Oc2ccc(NC(=O)C3CCCCC3)cc2C1=O,·,-8%,·,3,39%
COc1ccc2nc(-c3ccccc3)nc(SC)c2c1,·,26%,·,26,11µM*
O=S(=O)(c1ccccc1)N1CCN(Cc2ccccc2)CC1,·,-11%,·,-5,12%
CCOC(=O)c1ccccc1NC(=O)Cc1c(C(=O)O)n(C)c2ccccc12,-2%[46.1 µM],-9%,1%[46.1 µM],-15,6%
O=C(CN1CCN(c2ccccc2F)CC1)N1N=CCC1c1ccccc1 (stereo not drawn),?,-8%,9%,?,?
Cc1noc(/C=C/c2ccco2)c1S(=O)(=O)N1CCC(C(=O)NCc2ccco2)CC1,-23%,-1%,3%,-73*,?
COCc1cc(=O)[nH]c(/N=C(\N)Nc2ccc(C)cc2C)n1,?,-18%,2%[46.1 µM],?,13%
O=[N+]([O-])c1cccc(N=Nc2ccc(O)cc2O)c1,?,-9%,2.8µM*,-80*,1.8µM*
COc1ccc2[nH]cc(CCNc3cc(-c4cccc(C#N)c4)ncn3)c2c1,·,-25%,·,·,·
COc1ccc(CNC(=O)C(=O)NCC(c2cccnc2)N2CCN(c3ccccc3F)CC2)cc1 (stereo not drawn),9%[46.1 µM],-7%,·,-70*,·
CC(C)CCNC(=O)c1cccc(Nc2nc3ccccc3n3nnnc23)c1,-7%[46.1 µM],-22%,-9%[46.1 µM],-81*,·
COc1cccc(CN(Cc2ccco2)S(=O)(=O)c2ccc(S(=O)(=O)NCc3ccccc3)cc2)c1OC,?,20%,-23%,-13,11µM*
CCOc1ccc(/C=C/C(=O)Nc2ccc3nc(N(CC)CC)cc(C)c3c2)cc1OC,?,-22%,11µM*,-31,·
CN(C)CCCN(C(=O)CCS(=O)(=O)c1ccccc1)c1nc2cc3c(cc2s1)OCO3,?,28µM*,?,-113*,?
O=C(Cn1[nH]c(=O)c2ccccc2c1=O)NCCN1C(=O)S/C(=C\c2ccccc2)C1=O,·,-18%,·,0,11µM*
O=C(CSC1=Nc2ccccc2C2=NC(Cc3ccccc3)C(=O)N12)Nc1ccccc1C(F)(F)F (stereo not drawn),-29%[46.1 µM],20%,·,-23,·
Cc1nn(C)c(C)c1S(=O)(=O)NC1CCCC1,9%,3%,8%[46.1 µM],-16,17%
COc1ccc(OC)c(CNC(=O)CN2CC(C)Sc3ccccc32)c1 (stereo not drawn),-13%[46.1 µM],-10%,·,4,·
COC(=O)c1cccc(N2C(=O)C[C@](Sc3ccc(OC)cc3)(C(=O)N3CCCC3)[C@H]2c2ccc(OC)cc2)c1,·,·,·,-14,·
O=C(NCCc1ccc(Cl)cc1)c1ccc(CSCc2cccc(Cl)c2)o1,-13%[46.1 µM],-24%,·,1,·
COc1cc(/C=C\c2ccc(OC)cc2OC)cc(OC)c1,·,17%,·,·,·
